Reference: PubChem BioAssay AID1159580 (chemical genetic matrix, 2015)
The campaign covered roughly 5,500 compounds. About 2,000 (36%) were called active. Inconclusive results (about 18%) are left out. Rule as the data show it: active = normalized growth mostly below about 0.91 (no sharp cut-off); inconclusive = no clear call, values can overlap the other calls; inactive = mostly above about 0.92. The list shows a part of the results.

Experiment: chemical genetic growth profiling, strain panel (AID 1159580);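 also: tested at 20 µM; growth read once vehicle control cultures reached saturation at 30 °C; 1 = growth at the plate median or of vehicle wells; lower values mean less growth of the strain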
Details: growth OD
[1] = S. cerevisiae deletion strains, locus YDL101C, strain DUN1, stronger effect = lower value
[2] = S. cerevisiae deletion strains, locus YHR030C, strain SLT2, stronger effect = lower value

Measured: normalized growth

O=C(NC(=S)Nc1cccc(C(F)(F)F)c1)c1ccc2nonc2c1
inactive: S. cerevisiae deletion strains, locus YAR019C, strain CDC15, stronger effect = lower value 0.956 | S. cerevisiae deletion strains, locus YBL105C, strain PKC1, stronger effect = lower value 0.968 | S. cerevisiae deletion strains, locus YBR135W, strain CKS1, stronger effect = lower value 0.93 | S. cerevisiae deletion strains, locus YBR136W, strain MEC1, stronger effect = lower value 0.952 | S. cerevisiae deletion strains, locus YBR160W, strain CDC28, stronger effect = lower value 0.96 | S. cerevisiae deletion strains, locus YDL017W, strain CDC7, stronger effect = lower value 0.96 | S. cerevisiae deletion strains, locus YDL028C, strain MPS1, stronger effect = lower value 0.952 | [1] 0.957 | S. cerevisiae deletion strains, locus YDL108W, strain KIN28, stronger effect = lower value 0.957 | S. cerevisiae deletion strains, locus YDL132W, strain cdc53, stronger effect = lower value 0.967 | S. cerevisiae deletion strains, locus YDL214C, strain PRR2, stronger effect = lower value 0.973 | S. cerevisiae deletion strains, locus YDR052C, strain DBF4, stronger effect = lower value 0.978 | S. cerevisiae deletion strains, locus YDR054C, strain cdc34, stronger effect = lower value 0.94 | S. cerevisiae deletion strains, locus YDR226W, strain ADK1, stronger effect = lower value 0.957 | S. cerevisiae deletion strains, locus YDR477W, strain SNF1, stronger effect = lower value 0.896 | S. cerevisiae deletion strains, locus YER123W, strain YCK3, stronger effect = lower value 0.971 | S. cerevisiae deletion strains, locus YER133W, strain GLC7, stronger effect = lower value 0.95 | S. cerevisiae deletion strains, locus YFL009W, strain cdc4, stronger effect = lower value 0.944 | S. cerevisiae deletion strains, locus YFL029C, strain CAK1, stronger effect = lower value 0.961 | S. cerevisiae deletion strains, locus YFR003C, strain YPI1, stronger effect = lower value 0.96 | S. cerevisiae deletion strains, locus YFR019W, strain FAB1, stronger effect = lower value 1 | S. cerevisiae deletion strains, locus YFR028C, strain CDC14, stronger effect = lower value 0.944 | S. cerevisiae deletion strains, locus YGR040W, strain KSS1, stronger effect = lower value 0.907 | S. cerevisiae deletion strains, locus YGR052W, strain FMP48, stronger effect = lower value 1.04 | S. cerevisiae deletion strains, locus YGR092W, strain DBF2, stronger effect = lower value 0.989 | S. cerevisiae deletion strains, locus YHR079C, strain IRE1, stronger effect = lower value 0.949 | S. cerevisiae deletion strains, locus YHR082C, strain KSP1, stronger effect = lower value 0.912 | S. cerevisiae deletion strains, locus YHR205W, strain SCH9, stronger effect = lower value 0.907 | S. cerevisiae deletion strains, locus YIL147C, strain SLN1, stronger effect = lower value 0.952 | S. cerevisiae deletion strains, locus YJL095W, strain BCK1, stronger effect = lower value 0.778 | S. cerevisiae deletion strains, locus YJL128C, strain PBS2, stronger effect = lower value 0.978 | S. cerevisiae deletion strains, locus YJL157C, strain FAR1, stronger effect = lower value 0.974 | S. cerevisiae deletion strains, locus YJR016C, strain ILV3, stronger effect = lower value 0.93 | S. cerevisiae deletion strains, locus YJR066W, strain TOR1 (second series), stronger effect = lower value 0.938 | S. cerevisiae deletion strains, locus YJR066W, strain TOR1, stronger effect = lower value 0.838 | S. cerevisiae deletion strains, locus YKL048C, strain ELM1, stronger effect = lower value 0.968 | S. cerevisiae deletion strains, locus YKL067W, strain YNK1, stronger effect = lower value 0.979 | S. cerevisiae deletion strains, locus YKL101W, strain HSL1, stronger effect = lower value 0.956 | S. cerevisiae deletion strains, locus YKL193C, strain SDS22, stronger effect = lower value 0.953 | S. cerevisiae deletion strains, locus YKL203C, strain TOR2, stronger effect = lower value 0.972 | S. cerevisiae deletion strains, locus YLR133W, strain CKI1, stronger effect = lower value 0.966 | S. cerevisiae deletion strains, locus YLR403W, strain SFP1, stronger effect = lower value 0.968 | S. cerevisiae deletion strains, locus YML070W, strain DAK1, stronger effect = lower value 0.953 | S. cerevisiae deletion strains, locus YMR001C, strain CDC5, stronger effect = lower value 0.957 | S. cerevisiae deletion strains, locus YMR205C, strain PFK2 (second series), stronger effect = lower value 0.959 | S. cerevisiae deletion strains, locus YMR277W, strain FCP1, stronger effect = lower value 0.953 | S. cerevisiae deletion strains, locus YNL006W, strain LST8, stronger effect = lower value 0.961 | S. cerevisiae deletion strains, locus YNL020C, strain ARK1, stronger effect = lower value 0.962 | S. cerevisiae deletion strains, locus YNL161W, strain CBK1, stronger effect = lower value 0.954 | S. cerevisiae deletion strains, locus YNL183C, strain NPR1, stronger effect = lower value 0.852 | S. cerevisiae deletion strains, locus YNL207W, strain RIO2, stronger effect = lower value 0.962 | S. cerevisiae deletion strains, locus YNL222W, strain SSU72, stronger effect = lower value 0.947 | S. cerevisiae deletion strains, locus YNL307C, strain MCK1 (second series), stronger effect = lower value 0.974 | S. cerevisiae deletion strains, locus YOL078W, strain AVO1, stronger effect = lower value 0.953 | S. cerevisiae deletion strains, locus YOL136C, strain PFK27, stronger effect = lower value 0.991 | S. cerevisiae deletion strains, locus YOR061W, strain CKA2, stronger effect = lower value 0.967 | S. cerevisiae deletion strains, locus YOR119C, strain RIO1, stronger effect = lower value 1.02 | S. cerevisiae deletion strains, locus YOR231W, strain MKK1, stronger effect = lower value 0.863 | S. cerevisiae deletion strains, locus YOR329C, strain SCD5, stronger effect = lower value 0.969 | S. cerevisiae deletion strains, locus YPL031C, strain PHO85, stronger effect = lower value 0.912 | S. cerevisiae deletion strains, locus YPL153C, strain RAD53, stronger effect = lower value 0.905 | S. cerevisiae deletion strains, locus YPL204W, strain HRR25, stronger effect = lower value 0.936 | S. cerevisiae deletion strains, locus YPL209C, strain IPL1, stronger effect = lower value 0.945 | S. cerevisiae deletion strains, locus YPR025C, strain CCL1, stronger effect = lower value 0.951 | S. cerevisiae deletion strains, locus YPR106W, strain ISR1, stronger effect = lower value 0.973 | S. cerevisiae deletion strains, locus YPR111W, strain DBF20, stronger effect = lower value 0.936 | S. cerevisiae deletion strains, strain NNK1, stronger effect = lower value 0.954 | S. cerevisiae deletion strains, strain TSCII, stronger effect = lower value 0.939
active: [2] 0.774 | S. cerevisiae deletion strains, locus YLR113W, strain HOG1, stronger effect = lower value 0.713 | S. cerevisiae deletion strains, locus YPL256C, strain CLN2, stronger effect = lower value 0.831

COc1ccc(CCNC(=S)Nc2cccc(C(F)(F)F)c2)cc1OC
inactive: S. cerevisiae deletion strains, locus YAL013W, strain DEP1, stronger effect = lower value 0.997 | S. cerevisiae deletion strains, locus YBR229C, strain ROT2, stronger effect = lower value 0.995 | [1] 0.999 | S. cerevisiae deletion strains, locus YDR150W, strain NUM1, stronger effect = lower value 0.957 | S. cerevisiae deletion strains, locus YEL061C, strain CIN8, stronger effect = lower value 1.02 | S. cerevisiae deletion strains, locus YGR078C, strain PAC10, stronger effect = lower value 0.971 | [2] 0.9 | S. cerevisiae deletion strains, locus YHR087W, strain rtc3, stronger effect = lower value 1.03 | S. cerevisiae deletion strains, locus YJL187C, strain SWE1, stronger effect = lower value 1.01 | S. cerevisiae deletion strains, locus YJR043C, strain POL32, stronger effect = lower value 0.968 | S. cerevisiae deletion strains, locus YJR075W, strain HOC1, stronger effect = lower value 0.981 | S. cerevisiae deletion strains, locus YLR039C, strain RIC1, stronger effect = lower value 0.837 | S. cerevisiae deletion strains, locus YLR058C, strain SHM2 (second series), stronger effect = lower value 1.01 | S. cerevisiae deletion strains, locus YLR085C, strain ARP6, stronger effect = lower value 0.962 | S. cerevisiae deletion strains, locus YLR262C, strain YPT6, stronger effect = lower value 0.831 | S. cerevisiae deletion strains, locus YML094W, strain GIM5, stronger effect = lower value 0.968 | S. cerevisiae deletion strains, locus YMR219W, strain ESC1, stronger effect = lower value 1 | S. cerevisiae deletion strains, locus YMR263W, strain SAP30, stronger effect = lower value 0.981 | S. cerevisiae deletion strains, locus YNL128W, strain TEP1, stronger effect = lower value 0.987 | S. cerevisiae deletion strains, locus YNL153C, strain GIM3, stronger effect = lower value 0.969 | S. cerevisiae deletion strains, locus YNL298W, strain CLA4 (second series), stronger effect = lower value 1 | S. cerevisiae deletion strains, locus YNL322C, strain KRE1, stronger effect = lower value 0.996 | S. cerevisiae deletion strains, locus YNR030W, strain Alg12, stronger effect = lower value 1 | S. cerevisiae deletion strains, locus YOL006C, strain TOP1, stronger effect = lower value 0.964 | S. cerevisiae deletion strains, locus YPL055C, strain LGE1, stronger effect = lower value 1 | S. cerevisiae deletion strains, locus YPL241C, strain CIN2, stronger effect = lower value 0.969 | S. cerevisiae deletion strains, locus YPR135W, strain CTF4, stronger effect = lower value 0.895 | S. cerevisiae strains, strain wild type, stronger effect = lower value 0.982
